Among the data in PubChem BioAssay AID493152 (Sanford-Burnham Center for Chemical Genomics, 2011) are inhibition values, retold here.

The list shows a part of the results. A number with no mark means an inactive call. The source made the active and inactive calls.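 How the source made its calls: active means inhibition reaching a set limit in any replicate at 20 µM, the limit being 80% of the first screen's; inactive means the rest.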

The target in this experiment is DNA dC->dU-editing enzyme APOBEC-3G (Homo sapiens) (UniProt Q9HC16). Kind of experiment: human A3G ssDNA deamination inhibition, hit confirmation – biochemical, fluorescence, single-stranded DNA substrate, single concentration (AID 493152). The conditions noted are these: recombinant A3G ssDNA deaminase, UDG/FAM-TAMRA fluorescence; at 20 µM; stronger effect = higher value.
DNA dC->dU-editing enzyme APOBEC-3G (Homo sapiens), sequence (Q9HC16 whole entry, looked up): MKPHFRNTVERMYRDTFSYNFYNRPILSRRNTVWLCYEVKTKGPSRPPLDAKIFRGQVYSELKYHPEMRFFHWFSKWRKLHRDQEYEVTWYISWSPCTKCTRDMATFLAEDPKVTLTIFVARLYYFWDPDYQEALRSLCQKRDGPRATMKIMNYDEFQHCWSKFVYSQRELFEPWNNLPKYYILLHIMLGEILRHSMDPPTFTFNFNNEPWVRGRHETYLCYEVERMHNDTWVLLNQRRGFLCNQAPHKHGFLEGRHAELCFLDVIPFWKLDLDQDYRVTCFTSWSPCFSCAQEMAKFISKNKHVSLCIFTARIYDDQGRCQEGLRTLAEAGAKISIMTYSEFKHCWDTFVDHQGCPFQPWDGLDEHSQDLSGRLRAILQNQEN
One may read the inhibition as the drop in the measured response relative to a control, in per cent. Consider `Cc1cc(C)c2c(-c3ccc(F)cc3)c(C#N)c(=O)n(C)c2n1`, for which the inhibition was -1.37%.

`Cc1n[nH]c(=S)n1/N=C/c1ccc(Br)o1`: the inhibition was 80.4% (active).

Turning to `CCOc1ccc(NC(=O)c2ccc(NC(=O)COC(=O)c3ccc(NC(=O)CC#N)cc3)cc2)cc1`, the inhibition was 51.5% (active).

`Cc1cc(-c2n[nH]c(=S)n2/N=C/c2ccco2)n[nH]1`: the inhibition is 58.5% (active). Consider `Cc1nc([N+](=O)[O-])nn1C12CC3CC(CC(Br)(C3)C1)C2`, for which the inhibition was 50.8% (active). In the case of `S=c1[nH]nc2c3c4c(sc3ncn12)CCCC4`, the inhibition was 80% (active).

With `Cn1c2ccccc2c(=O)c2c(=O)n(Cc3ccco3)c(COc3ccccc3)nc21`, the inhibition is 22%. Regarding `CCc1c(C)[nH]c(=S)c(C#N)c1C`, the inhibition was 89.2% (active).

In the case of `CCOc1cc(C(=S)N2CCOCC2)ccc1O`, the inhibition is 65.3% (active). With `S=c1[nH]nc(-c2ccc(Cl)cc2)n1CC1CCCO1` (centres undefined) the figure was 55.9% (active).

In the case of `Fc1ccc(Nc2nnns2)cc1`, the inhibition was 23.7% (active). For the compound `CCC(CC)c1nnc(NC(=O)C2CCN(C(=O)c3ccco3)CC2)s1`, the inhibition is 24.5% (active).

`COc1ccccc1-n1c(-c2cc(-c3ccco3)[nH]n2)n[nH]c1=S`: the inhibition is 50.2% (active). With `S=c1[nH]nc(Nc2ccccc2)s1` the figure was 68.3% (active); with `Cc1ccc(S(=O)(=O)N(C)CC(=O)NCCc2c[nH]c3ccccc23)cc1`, 4.16%; with `COc1ccc(N2C(=O)CC(Sc3n[nH]c(-c4ccc(C)cc4)n3)C2=O)cc1` (centres undefined), 46% (active).

As for `S=c1[nH]nc(-c2cc(-c3ccccc3)n[nH]2)n1/N=C/c1c2ccccc2cc2ccccc12`, the inhibition is 8.05%. Then `Cc1ccnc(-n2sc3ccccc3c2=O)n1`, with 55.1% (active); and `CCOC(=O)c1sc(=S)n2c1[nH]c(=O)c1ccc(C(=O)OC)cc12`, with 7.15%; and `COC(=O)c1cccc(-n2[nH]nnc2=S)c1`, with -14.5%. With `O=c1[nH]c2ccccc2n2c(-c3ccccc3)nnc12` the figure was 26% (active); with `O=C(Cn1cnc([N+](=O)[O-])n1)NCCc1ccccc1`, 11.3% (active). On to `COc1ccc(OCc2nnc3n2N=C(c2ccccc2)C(CC(=O)O)S3)cc1` (centres undefined), for which the inhibition is 27.3% (active). With `Cc1noc(C)c1CSc1nc2cc(S(=O)(=O)N3CCOCC3)ccc2o1` the figure was 71.6% (active).
